In PubChem BioAssay (NCI) one finds growth data, which are given here for 84 molecules.

The test system of the assay is HL-60(TB) leukemia. The experiment in a line: NCI-60 one-dose screen, 48 h (100 = growth as untreated, 0 = no growth, -100 = all killed). The note with it: 10 µM unless noted.

This is part of a sample that, as a whole, favours compounds with a hit. Of some 83,000 tested, about 20% had one in any assay.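 Method: cells in 96-well plates; compound added at one concentration; 48 h incubation; percent growth measured; values under 10 scored active.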 Values without a mark were called inactive. Activity calls are given as the source filed them.

As for `COc1ccc(NC2=C(Sc3nc(C)cc(C)n3)C(=O)N(Cc3ccccc3)C2=O)cc1Cl`, the growth was 58.8% [30 µM].

With `CC1(C)CC[C@]23CC[C@]4(C)[C@H](CC[C@@H]5[C@@]6(C)C/C(=C/c7cccnc7)C(=O)C(C)(C)[C@@H]6CC[C@]54C)[C@H]2[C@H]1OC3=O`, the growth is -0.84% [100 µM] (active).

Turning to `O=C1/C(=C/c2ccc(Br)cc2)COc2ccc(O)cc21`, the growth is -15.7% (active).

With `COc1ccc(/C(C)=C(\c2ccc(Cl)cc2)c2ccc(OCCCN(C)C)cc2)cc1`, the growth was 67.1%.

Take `COc1ccc(/C=C/c2nc(Nc3ccc(S(=O)(=O)NC(C)=O)cc3)c3ccccc3n2)cc1`: the growth is 85.7%.

In the case of `C/C=C/C/C=C/[C@H](C)C[C@H](O)[C@@H]1C[C@@H]2O[C@H]2/C=C/[C@@H]2OC(C)(C)O[C@H]2/C=C/C[C@H](C)CC(=O)O1`, the growth was 31.2%.

Turning to `Fc1ccc(Nc2ncnc3ccc(-c4cnc5[nH]ccc5c4)cc23)cc1Cl`, the growth was -22.3% (active).

Regarding `CCN1C(=O)N(CC)C2C1NC(=S)N2/N=C/C=C/c1ccccc1OC` (centres undefined), the growth was -20.8% (active).

Turning to `CCOC(=O)N1C/C(=C/c2ccc(F)cc2)C(=O)/C(=C/c2ccc(F)cc2)C1`, the growth is 4.58% (active).

As to `CCCCCCCCCCN=C(N)N=C(N)N`, the growth is 1.55% (active).

With `COc1ccc(OC)c(/C=C/c2nc(SCc3ccccc3)n(-c3ccc(Cl)cc3)n2)c1`, the growth is 1.31% (active).

Turning to `Cc1nnc(/N=C2\NC(=O)/C(=C/c3ccsc3)S2)s1`, the growth is 102%.

Take `CC(CC(CCC(=O)O)(c1ccccc1)c1ccccc1)N(C)C` (centres undefined): the growth is 109%.

Turning to `COc1ncc(-c2ccc3nccc(C#CCCCCC(=O)NO)c3c2)cc1NS(=O)(=O)c1ccc(F)cc1F`, the growth was -33.3% (active).

As for `Oc1ccc([S+](c2ccc(O)cc2)c2ccc(O)cc2)cc1`, the growth is 110%.

As for `NC(=S)N/N=C/c1cc(-c2cccc(N)c2)ccn1`, the growth is -12% (active).

Regarding `COc1cc(/C=N/NC(=S)NNC(=S)NC2CCCCC2)cc(OC)c1OC`, the growth was 104%.

Consider `C/C(=C\C(=O)c1ccc(Cl)cc1)c1ccc(Cl)cc1`, for which the growth was 92.5%.

With `O=S(=O)(NCCNc1nccc(-c2c(-c3ccc(F)cc3)nc3sccn23)n1)c1ccc(F)cc1`, the growth was 117%.

Turning to `Nc1c(C(=O)Nc2cccc3cnccc23)sc2nc3c(cc12)CN(Cc1ccccc1)CC3`, the growth was 101%.

As for `O=C(Nc1cccc([N+](=O)[O-])c1)c1cc2ccccc2cc1O`, the growth was -54.1% (active).

On to `CC1=NN(c2ccc(S(=O)(=O)O)cc2)C(=O)C1N=Nc1ccc(-c2ccc(N=Nc3ccc(OS(=O)(=O)c4ccc(C)cc4)cc3)c(S(=O)(=O)O)c2)cc1` (centres undefined), for which the growth is 108%.

On to `CCCCCCCCCCCC[n+]1ccc(CCCCCCCCC)cc1`, for which the growth is -53.3% (active).

Turning to `O=C(Cn1c[n+](CC(=O)c2ccc([N+](=O)[O-])cc2)c2ccccc21)Nc1cccc2cccnc12`, the growth is 61.9%.

In the case of `OCc1cn(-c2ccc(Cl)cc2)nc1-c1ccc(O)cc1`, the growth was 51.7%.

On to `COc1cc(NC(C)CCCN)c2ncccc2c1Sc1ccc(Cl)cc1` (centres undefined), for which the growth was 81.3%.

For `COc1ccc(Cl)cc1C(=O)Nc1nc2ccc(Cl)cc2s1`, the growth was 103%.

Turning to `CN1CCN(C(=O)c2ccc(NC(=O)c3cc4c(nn3)NCCN4Cc3cc(Cl)ccc3Cl)cc2)CC1`, the growth is 43%.

As for `CC1=C(/C=C/C(C)=C/C=C(C(=O)O)\C(C)=C\C(=O)O)C(C)(C)CCC1`, the growth was 85.3%.

For the molecule `Cc1cc(/C=C2\SC(=Nc3ccccc3)N(C3CCCC3)C2=O)c(C)n1-c1ccc(Cl)cc1`, the growth is -27.3% (active).

As to `O=c1ccc(=O)n(-c2nc(-c3ccc([N+](=O)[O-])cc3)cs2)[nH]1`, the growth was 89%.

For `NCC(=O)NC(CC(=O)O)C(=O)O` (centres undefined), the growth was 90.7%.

As to `O=C(O)C1CN(c2cccc(Cl)c2)N(c2cccc(Cl)c2)C1=O` (centres undefined), the growth is 95.3%.

Regarding `CC1(C)CC[C@]23CC[C@]4(C)[C@H](CC[C@@H]5[C@@]6(C)C/C(=C/O)C(=O)C(C)(C)[C@@H]6CC[C@]54C)[C@H]2[C@H]1OC3`, the growth was 102%.

For `Clc1ccc(-c2nnc(-c3cccc4ccccc34)o2)cc1`, the growth is 112%.

Consider `O=C1/C(=C/c2ccc(O)cc2)COc2ccc(-c3ccccc3)cc21`, for which the growth is -51% (active).

For the molecule `Fc1cc(-c2nnc3n2NC(=Nc2ccc(Cl)cc2)CS3)c(Cl)cc1Cl`, the growth is 94.1%.

With `COC1(OC)C2(Cl)C(Cl)=C(Cl)C1(Cl)C1COCC12` (centres undefined), the growth is 82.9%.

`Cc1ccc(S(=O)(=O)NC(CCC(=O)Nc2ccc(Cl)cc2)C(=O)Nc2ccc(Cl)cc2)cc1` (centres undefined): the growth was 24.1%.

Regarding `CCOC(=O)CSc1nc2sc3c(c2c(=O)n1-c1ccccc1)CCCCC3`, the growth was 109%.

With `COc1cc2cc(C(=O)Nc3ccccc3)c(N)nc2cc1OC`, the growth is -42.1% (active).

On to `COC(=O)[C@@]12CC=C(C)[C@]3(C[C@H](c4ccoc4)OC3=O)[C@H]1C=C[C@@H](O)[C@@]2(O)C(=O)OC`, for which the growth is 107%.

Consider `CCN(CCCNC(=O)Cc1cc(=O)oc2cc(N(C)C)ccc12)CCNc1ccnc2cc(Cl)ccc12`, for which the growth is 76.6%.

With `Cn1cc(-c2csc(-c3cn(CCN)c4ccc(F)cc34)n2)c2cccnc21`, the growth was 47.1%.

In the case of `CCCCNC(=O)Oc1ccc(/C(=C(/C)Cc2ccc(OC)cc2)c2ccc(OCCN3CCCC3)cc2)cc1`, the growth was 43.9%.

For the molecule `O=C1c2ccccc2C(=Cc2ccccc2)c2ccccc21`, the growth was -1.29% (active).

Consider `S=C(SSC(=S)N(c1ccccc1)c1ccccc1)N(c1ccccc1)c1ccccc1`, for which the growth was 85.1%.

For the molecule `CC(Sc1ccccc1)C(=O)O` (centres undefined), the growth was 143%.

`Cc1ccc(S(=O)(=O)N2CCc3ccc(O)c4c3C2Cc2ccc3c(c2-4)OCO3)cc1` (centres undefined): the growth is -8.02% (active).

Regarding `O=C(Nc1ccc(-n2cc(-c3ccncc3)c(-c3ccc(O)c(Cl)c3)n2)cc1)Nc1cccc(Cl)c1Cl`, the growth was 78.8%.

Regarding `COC(=O)[C@]12CC[C@@H](C)[C@H](C)[C@@H]1C1=CC[C@@H]3[C@@]4(C)C[C@@H](O)[C@H](O)[C@@](C)(CO)[C@@H]4[C@H](O)C[C@@]3(C)[C@]1(C)CC2`, the growth is -27.4% (active).

As for `Oc1ccc(Cc2ccccc2)c2cccnc12`, the growth was -15.8% (active).

In the case of `CN(C)CCCCNc1ccc(NCCCCN(C)C)c2c1C(=O)c1c(O)ccc(O)c1C2=O`, the growth is 24.6%.

`CC(NC(=O)CCl)c1ccccc1` (centres undefined): the growth is 83.4%.

As for `O=C(/C=C(O)/C=C/c1cccc2[nH]ccc12)/C=C/c1cccc2[nH]ccc12`, the growth is 39.4%.

For `O=C1CCCCC=C1C[N+](=O)[O-]`, the growth is 0.0104% (active).

Regarding `COc1c2ccccc2c(OC)c2[nH]c(=O)ccc12`, the growth was 71.5%.

With `CS(=O)(=O)Nc1ccc(OCc2nnc(-c3ccc(Cl)cc3)o2)c(F)c1`, the growth was 115%.

As to `CCCCCCC1(/C=N/NC(N)=O)NC(=O)NC1=O` (centres undefined), the growth is 96.7%.

For the molecule `CC(C)(Sc1cc(C(C)(C)C)c(OC(=O)CCCC(=O)O)c(C(C)(C)C)c1)Sc1cc(C(C)(C)C)c(OC(=O)CCCC(=O)O)c(C(C)(C)C)c1`, the growth is -22.6% (active).

Consider `O=C(Nc1nc2ccc(C(=O)N3CCN(/C=C/c4ccccc4)CC3)cc2s1)c1ccc(NCCc2ccccc2)c([N+](=O)[O-])c1`, for which the growth was 80.5%.

As to `O=C(NC1CCOCC1)c1ccc2c(c1)CN(c1ncc(Cc3cccc(-n4cccn4)c3)s1)CC2`, the growth was 68.7%.

Turning to `CC(=O)Nc1cccc(C2=CC(c3ccc(C)cc3)n3ncnc3N2)c1` (centres undefined), the growth is 89.9%.

As to `Cc1noc(C)c1-c1cc(O)cc(C(O)c2ccccc2)c1` (centres undefined), the growth was 10%.

`O=C(O)COc1ccccc1F`: the growth is 104%.

Turning to `CC(=O)c1sc2c(c1OC(=O)c1ccc(Cl)cc1Cl)c(=O)n(-c1ccccc1)c(=S)n2-c1ccccc1`, the growth is -31.9% (active).

With `CCCCOc1nc2c(C)cccc2cc1C1CNC(=O)c2ccccc2N1` (centres undefined), the growth was 26.2%.

Take `Cc1ccc2c(c1)c(-c1nc(-c3c[nH]c4ncccc34)cs1)cn2C`: the growth was 84.1%.

As to `Cc1cc2c(C)c3cc(C)c(N)cc3nc2cc1N`, the growth was 19%.

Turning to `O=C1Nc2ccccc2C2c3cccn3-c3ccccc3N12` (centres undefined), the growth was 86.1%.

In the case of `COc1ccc2c(c1)CCCC21C(=O)Nc2c(Cl)cccc21` (centres undefined), the growth is 33.9%.

As for `COc1cc(-c2cc(/C=C3\C(=O)Nc4ccccc43)[nH]n2)cc(OC)c1OC`, the growth was -12.1% (active).

Turning to `O=C(Nc1cccc(Oc2nnc(Cl)c3ccccc23)c1)Nc1ccc(Cl)c(C(F)(F)F)c1`, the growth is -16.7% (active).

Turning to `COc1ccc(/C=C/C(=O)c2ccc(NC(=O)c3cc4cc5ccccc5nc4s3)cc2)cc1OC`, the growth is 92.5%.

Regarding `O=C(NCCN1CCC(O)CC1)c1cc2c(o1)C(=O)c1ccccc1C2=O`, the growth was -13.9% (active).

For `O=C(/C=C/C12c3ccccc3C(c3ccccc31)C1C(=O)N(c3ccccc3)C(=O)C12)c1ccccc1` (centres undefined), the growth is 10.5%.

As to `COc1nc(OC)nc(-c2cc(-c3cc(OC)c(OC)c(OC)c3)no2)n1`, the growth is 95.2%.

`Cc1cc(C(C)(CC(C)C)c2ccc(O)c(C)c2)ccc1O`: the growth was 106%.

For `Nc1ccc(-c2cc3c(Nc4ccc(Oc5cccc(C(F)(F)F)c5)c(Cl)c4)ncnc3s2)cc1`, the growth was 54.9%.

Consider `CC/C=C\C[C@H](O)C/C=C1/C(=O)C=C[C@@H]1C/C=C\CCCC(=O)OC(C)C`, for which the growth was -38.3% (active).

In the case of `Nc1ccc2c(c1Br)Cc1ccccc1-2`, the growth was 56.3%.

On to `N#C/C(=C\c1c(-c2ccccc2)[nH]c2ccccc12)C(N)=O`, for which the growth is 39.6%.

On to `COc1ccc(/C=C/c2nc(N3CCOCC3)c3nc(Cl)c(Cl)cc3n2)cc1OC`, for which the growth was 91.9%.

On to `CCCCN1CCN(c2ccc3nc(-c4ccc5nc(-c6ccc(OCC)cc6)[nH]c5c4)[nH]c3c2)CC1`, for which the growth is 34.3%.
